# Compounds without any hit were thinned out: in the full panel of roughly 83,000, 20% have a hit.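 Results are percent growth after 48 hours of single-concentration exposure. 100 means growth as in untreated cells, lower positive values show inhibition; negative values down to -100 show cell death.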 Unmarked numbers belong to inactive results. Activity calls are given as the source filed them. How the source made its calls: active means growth percent below 10; inactive means the rest.
# Columns and labels:
# Assay in all cases: NCI-60 one-dose screen, 48 h (100 = growth as untreated, 0 = no growth, -100 = all killed)
# NCI-H23 lung = settings: 10 µM unless noted
# NCI-H226 lung = settings: 10 µM unless noted
# NCI-H322M lung = settings: 10 µM unless noted
# HOP-62 NSCLC = settings: 10 µM unless noted
# NCI-H460 lung = settings: 10 µM unless noted
# HOP-92 NSCLC = settings: 10 µM unless noted
# NCI-H522 lung = settings: 10 µM unless noted
# A549/ATCC NSCLC = settings: 10 µM unless noted
# 786-0 renal = settings: 10 µM unless noted
# COLO 205 colon = settings: 10 µM unless noted
# DU-145 prostate = settings: 10 µM unless noted
# K-562 leukemia = settings: 10 µM unless noted
# MALME-3M melanoma = settings: 10 µM unless noted
# MDA-MB-231 breast = settings: 10 µM unless noted
# SF-268 CNS = settings: 10 µM unless noted
# SF-295 CNS = settings: 10 µM unless noted
# SF-539 CNS = settings: 10 µM unless noted
# UACC-257 melanoma = settings: 10 µM
# M14 melanoma = settings: 10 µM unless noted
Structure (SMILES),growth (NCI-H23 lung),growth (NCI-H226 lung),growth (NCI-H322M lung),growth (HOP-62 NSCLC),growth (NCI-H460 lung),growth (HOP-92 NSCLC),growth (NCI-H522 lung),growth (A549/ATCC NSCLC),growth (786-0 renal),growth (COLO 205 colon),growth (DU-145 prostate),growth (K-562 leukemia),growth (MALME-3M melanoma),growth (MDA-MB-231 breast),growth (SF-268 CNS),growth (SF-295 CNS),growth (SF-539 CNS),growth (UACC-257 melanoma),growth (M14 melanoma)
CC(=O)Nc1nc(C(=O)N2N=C(C)/C(=C/c3ccccc3)C2=O)cs1,108%,107%,102%,99.8%,106%,108%,85.4%,101%,105%,103%,111%,98.4%,96.8%,113%,105%,108%,97.2%,104%,95.2%
COc1ccc(-c2nnc(COc3ccc(NC(=O)Nc4ccc(Cl)c(C(F)(F)F)c4)cc3F)o2)cc1,-20.2% (active),33.5%,33%,36.4%,-25.4% (active),-13.4% (active),-54.6% (active),11.1%,24.7%,-7.23% (active),13.2%,16.9%,-1.11% (active),-8.46% (active),20.5%,-3.88% (active),0.516% (active),30.3%,9.03% (active)
O=Nc1c(-c2c(O)[nH]c3ccc([N+](=O)[O-])cc23)[nH]c2ccc(O)cc12,3.19% (active),-4.7% (active),7.21% (active),-9.77% (active),-28.5% (active),-3.1% (active),-79.1% (active),10.6%,4.21% (active),65.8%,6.72% (active),20.9%,11.7%,25.4%,6.5% (active),20.9%,-34.1% (active),9.29% (active),11.4%
FC(F)(F)c1cccc(-n2nnc3cnc(Nc4ccc(N5CCCCC5)cc4)nc32)c1,66.5%,92.4%,90.7%,98.1%,12.6%,110%,2.95% (active),20.9%,25.3%,77.2%,57.6%,67.3%,41.6%,58.7%,55.5%,93.6%,90.7%,63.4%,33.8%
COc1ccc(C(=O)N2CCN(C(=O)c3cc(OC)c(OC)c(OC)c3)CC2)cc1OCCCCOc1cc2c(cc1OC)C(=O)N1CCC[C@H]1C=N2,82.2%,105%,141%,105%,121%,70.9%,102%,76.8%,108%,107%,113%,116%,126%,82.4%,126%,109%,98.9%,–,115%
COc1ccc(C2CC(c3cccs3)=NN2c2ccc(S(=O)(=O)NC(=O)Nc3ccc(C)cc3)cc2)cc1 (centres undefined),98.5%,110%,104%,76.9%,103%,84.9%,91.5%,102%,104%,-54.6% (active),102%,114%,40.6%,117%,95.6%,100%,98.3%,40.9%,58.4%
COc1ccc(/C=C2\Oc3cc(OCCN4CCCC4)ccc3C2=O)c(OC)c1,88.5%,97.8%,101%,84.3%,93.9%,79.7%,104%,99.4%,88.2%,92.8%,90.8%,2.26% (active),102%,88.7%,95.1%,100%,87.4%,–,98.9%
COc1ccc(C2CC(c3cccs3)=NN2c2ccc(S(=O)(=O)NC(=O)NCc3cccc(OC)c3)cc2)cc1 (centres undefined),97.6%,110%,102%,81%,109%,87.1%,87.3%,5.45% (active),101%,-63.5% (active),106%,111%,31.2%,113%,97.9%,105%,104%,30%,52.1%
c1cncc(CNc2ccccc2-c2nnc(Nc3ccc4c(c3)OCCO4)o2)c1,20.9%,7.4% (active),49.6%,32.5%,4.61% (active),136%,-28.3% (active),31.8%,42.4%,-21.9% (active),-5.96% (active),14.2%,80.2%,26.4%,18.7%,12.2%,4.68% (active),–,12.7%
CCCCCCCCCCCCCCCCCCOc1cccc(CCOP(=O)(O)OCC[N+](C)(C)C)c1,96.3%,95.3%,105%,72.2%,60.7%,72.9%,72%,84.9%,91.2%,97.4%,95.9%,116%,101%,95.5%,68%,87.2%,95.1%,–,93.4%
CC(C)(C)OC(=O)N1C/C(=C\c2cccs2)C(=O)/C(=C/c2cccs2)C1,96.3%,93.1%,94.3%,89%,105%,82.2%,79.5%,86.9%,81.4%,117%,107%,75.8%,95.8%,101%,91.8%,98.9%,99%,–,98.3%
